Sampled rows, rich in hits. Any-hit rate of the full collection: about 19%.
Shiga inhibitor: blocks Shiga toxin action in Vero cells. 9.2% of 290,000 active. inhibition, % at 38.7 µM. Vero cells, Shiga toxin protein synthesis inhibition reporter; in the data active means inhibition mostly above about 28%, no sharp cut-off; inactive means mostly below about 43%
AMA1-RON2 inh: AMA1-RON2 (P. falciparum) interaction inhibition; AlphaScreen AMA1-biotinylated RON2 peptide binding; 0.2% of 360,000 active; Potency, µM (top dose mostly 58.2 µM), hits mostly inhibitors; further: nearly all actives have a fitted effect of over 45% in size
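AMA1 (3D7) with his tag at 25 nM final met compounds first, then biotinylated RON2 peptide at 25 nM; detection used donor plus acceptor beads, 10 µg/mL apiece, read by AlphaScreen after 30 min at room temperature.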
Pf growth 48h: P. falciparum growth inhibition at 48 hours (one generation); Potency, µM (top dose mostly 28.7 µM), most hits filed as inhibitors; P. falciparum luciferase growth in erythrocytes, 48 h; AID 504832; 5.9% of 310,000 active
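Luciferase-expressing parasites in RBCs, 2% Hct / 0.1% parasitemia final; RPMI 1640 + 0.5% Albumax; 37 C, 5% CO2, one generation; luminescence read-out, lower signal = inhibition.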
Cycloheximide cs: counter-screen for Shiga toxin inhibitors: cycloheximide protein synthesis inhibition; cell reporter, cycloheximide protein synthesis inhibition counterscreen; max response, %; 12% of 300,000 active; AID 2314; in the data active means max response mostly above about 13%, no sharp cut-off; inactive means mostly below about 14%; further: read at 38.3 µM for the half of the compounds with a filed dose
SARS PLpro yeast: inhibitors of SARS-CoV papain-like protease in yeast | S. cerevisiae expressing SARS-CoV PLpro, growth rescue | Potency, µM (doses to about 32.9 µM), usual class: activators | 0.19% of 330,000 active | AID 485353; calls by dose curve; further: nearly all actives have a fitted effect of over 55% in size
Pf growth 96h: P. falciparum growth inhibition at 96 hours; P. falciparum luciferase reporter growth, 96 h; Potency, µM (highest dose often 28.7 µM), hits mostly inhibitors; 6.9% of 320,000 active; AID 504834
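Erythrocytes infected with luciferase-expressing P. falciparum were dispensed at 2% hematocrit and 0.05% parasitemia (final), then incubated with compounds 96 hours at 37 C in 5% CO2. Luminescence after detection reagent addition reported growth.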
Hits are given with their value; [ ] = remark or other dose. Unless noted, the call rests on the fitted dose curve; in most records, active means well fitted curve in the direction sought with a large enough effect; inconclusive means small, poorly fitted or top-dose-only effect, or another doubt; inactive means no such curve, though single readings can be large; an effect the other way counts as inactive or inconclusive.

How did Cc1ccc2c(c1)sc(-c1ccc(N(C)C)cc1)[n+]2C do in these assays?
Shiga inhibitor: active; AMA1-RON2 inh: inactive; Pf growth 48h: inactive; Cycloheximide cs: 77.2; SARS PLpro yeast: inactive; Pf growth 96h: inconclusive

What do the screens show for `Cn1cnnc1SCc1ccc(C(=O)N/N=C(/CCC(=O)O)c2ccc(C(C)(C)C)cc2)cc1`?
AMA1-RON2 inh: inactive

How did CCC(=O)N1CCc2cc(S(=O)(=O)N3CCN(c4ccccc4)CC3)ccc21 do in these assays?
Shiga inhibitor: inactive; AMA1-RON2 inh: inactive; Pf growth 48h: inactive; Cycloheximide cs: inactive; SARS PLpro yeast: inactive; Pf growth 96h: inconclusive

Results for CC1CCCC(NC(=O)COC(=O)c2cccs2)C1C (stereo unspecified) ?
AMA1-RON2 inh: inactive; Pf growth 48h: inactive; SARS PLpro yeast: inactive; Pf growth 96h: inactive

What do the screens show for `CCn1c(SCC(=O)Nc2nc3ccccc3s2)nnc1-c1ccc(OC)cc1`?
Shiga inhibitor: inactive; AMA1-RON2 inh: inactive; Pf growth 48h: inactive; Cycloheximide cs: inactive; SARS PLpro yeast: inactive

Results for CC1CCN(S(=O)C23CC4CC(CC(C4)C2)C3)CC1 (stereo unspecified) ?
Shiga inhibitor: inactive; AMA1-RON2 inh: inactive; Pf growth 48h: inactive; Cycloheximide cs: inactive; SARS PLpro yeast: inactive; Pf growth 96h: inactive

Results for CC(C)CNC(=O)C(=O)Nc1ccc2c(c1)N(S(=O)(=O)c1cccs1)CCC2 ?
AMA1-RON2 inh: inactive; Pf growth 48h: inconclusive; SARS PLpro yeast: inactive; Pf growth 96h: 10µM

What do the screens show for `CC(C)c1ccc(/C=C/C(=O)NC2CCCCC2)cc1`?
Shiga inhibitor: inactive; AMA1-RON2 inh: inactive; Pf growth 48h: inconclusive; Cycloheximide cs: inactive; SARS PLpro yeast: inactive; Pf growth 96h: inconclusive

How did CC(C(=O)NC(=O)NC1CCCCC1)N1CCN(c2ccc(O)cc2)CC1 (stereo unspecified) do in these assays?
AMA1-RON2 inh: inactive[11.6 µM]; Pf growth 48h: inconclusive; SARS PLpro yeast: inactive; Pf growth 96h: 16.5µM

How did COc1ccc(/C=C/C2=CCN(C)CC2)cc1 do in these assays?
Shiga inhibitor: 63.3; AMA1-RON2 inh: inactive; Pf growth 48h: inactive; Cycloheximide cs: 46.3; SARS PLpro yeast: inactive; Pf growth 96h: inactive

Results for CC(CC(=O)Nc1ccc2c(c1)OCCO2)c1ccccc1 (stereo unspecified) ?
Shiga inhibitor: 55; AMA1-RON2 inh: inactive; Pf growth 48h: inactive; Cycloheximide cs: 42; SARS PLpro yeast: inactive; Pf growth 96h: inactive

What do the screens show for `O=C(Nc1cccnc1)c1cc(-c2cccs2)on1`?
Shiga inhibitor: inactive; AMA1-RON2 inh: inactive; Pf growth 48h: inactive; Cycloheximide cs: inactive; SARS PLpro yeast: inactive; Pf growth 96h: 10µM

How did Clc1ccccc1CN1CCC(Cc2ccccc2)CC1 do in these assays?
Shiga inhibitor: inactive; AMA1-RON2 inh: inconclusive; Pf growth 48h: inactive; Cycloheximide cs: inactive; SARS PLpro yeast: inactive; Pf growth 96h: inactive

What do the screens show for `Cc1ccc(-c2nnc3n2N=C(c2ccccc2Br)CS3)cc1`?
Shiga inhibitor: inactive; AMA1-RON2 inh: inactive; Pf growth 48h: 12µM; Cycloheximide cs: inactive; SARS PLpro yeast: inactive; Pf growth 96h: inactive

Results for CCN(CC)c1ccc(C(=O)N/N=C(\C)c2ccc(O)cc2)cc1 ?
Shiga inhibitor: inactive; AMA1-RON2 inh: inactive; Pf growth 48h: inconclusive; Cycloheximide cs: inactive; SARS PLpro yeast: inactive; Pf growth 96h: 10µM

How did CCOC(=O)c1cc2c(=Cc3ccc(N(C)C)cc3)c3ccccc3n2[n+]1C do in these assays?
AMA1-RON2 inh: 20µM

Results for CCN(CC)c1ccc(C=Nc2cc(C)ccc2C)c(O)c1 ?
Shiga inhibitor: inactive; AMA1-RON2 inh: inconclusive; Pf growth 48h: inactive; Cycloheximide cs: inactive; SARS PLpro yeast: inactive; Pf growth 96h: inactive

How did O=C(CSc1nnc(-c2ccco2)o1)c1ccc[nH]1 do in these assays?
Shiga inhibitor: 110.3; AMA1-RON2 inh: inactive; Pf growth 48h: inactive; Cycloheximide cs: 50.1; SARS PLpro yeast: inactive; Pf growth 96h: inactive

Results for COc1cccc(CNCc2cccnc2)c1OCc1ccccc1 ?
Shiga inhibitor: inactive; AMA1-RON2 inh: inactive; Pf growth 48h: inconclusive; Cycloheximide cs: inactive; SARS PLpro yeast: inactive; Pf growth 96h: inactive

How did COC(=O)C1=C(c2ccc(OCc3ccccc3)cc2)C[C@@H]2CC[C@H]1N2C(=O)NCc1cccc(OC)c1 do in these assays?
AMA1-RON2 inh: inactive; Pf growth 48h: 3.7µM; SARS PLpro yeast: inactive; Pf growth 96h: inconclusive

Results for Cc1ccccc1-c1nnc(-c2ccc(Br)cc2)o1 ?
Shiga inhibitor: inactive; AMA1-RON2 inh: inactive; Cycloheximide cs: 21; SARS PLpro yeast: inactive; Pf growth 96h: inactive

How did O=C(NC1CCCCC1)c1cccc(Cn2cc(Cl)cn2)c1 do in these assays?
Shiga inhibitor: inactive; AMA1-RON2 inh: inactive; Cycloheximide cs: inactive; SARS PLpro yeast: inactive; Pf growth 96h: inactive

What do the screens show for `N#Cc1cc(C#N)c(N2CCN(c3cccc(Cl)n3)CC2)nc1N`?
Shiga inhibitor: 89; AMA1-RON2 inh: inactive; Pf growth 48h: 3.7µM; Cycloheximide cs: 67; SARS PLpro yeast: inconclusive; Pf growth 96h: 1.7µM

What do the screens show for `CC(=O)Nc1cccc(-c2nc3ccc(NC(C)=O)cc3[nH]2)c1`?
Shiga inhibitor: inactive; AMA1-RON2 inh: inactive; Pf growth 48h: inactive; Cycloheximide cs: inactive; SARS PLpro yeast: inactive; Pf growth 96h: inconclusive

Results for O=C(/C=C/c1ccccc1)NC(=S)Nc1cccnc1 ?
Shiga inhibitor: inactive; AMA1-RON2 inh: inactive; Pf growth 48h: inactive; Cycloheximide cs: inactive; SARS PLpro yeast: inactive; Pf growth 96h: inconclusive

How did O=C(Cc1ccccc1)Nc1ccc(NC(=O)Cc2ccccc2)c(Cl)c1 do in these assays?
Shiga inhibitor: inactive; AMA1-RON2 inh: inactive; Pf growth 48h: inactive; Cycloheximide cs: inactive; SARS PLpro yeast: inactive; Pf growth 96h: inconclusive

How did CC1CCN(c2cc(N3CCOCC3)c([N+](=O)[O-])cc2F)CC1 do in these assays?
Shiga inhibitor: inactive; AMA1-RON2 inh: inactive; Pf growth 48h: inconclusive; Cycloheximide cs: inactive; SARS PLpro yeast: inactive; Pf growth 96h: 14.7µM

What do the screens show for `O=C1C2C3C=CC(CC3)C2C(=O)N1/N=C/c1c[nH]c2ccccc12` (stereo unspecified)?
Shiga inhibitor: 125; AMA1-RON2 inh: inactive; Pf growth 48h: inactive; Cycloheximide cs: 52; SARS PLpro yeast: inactive; Pf growth 96h: inactive

What do the screens show for `COc1ccc(N(CC(=O)Nc2cc(C)cc(C)c2)S(=O)(=O)c2ccccc2[N+](=O)[O-])c(OC)c1`?
Shiga inhibitor: inactive; AMA1-RON2 inh: inactive; Pf growth 48h: inconclusive; Cycloheximide cs: inactive; SARS PLpro yeast: inactive; Pf growth 96h: 8.3µM

Results for Cc1ccc(S(=O)(=O)NC(=O)NCc2ccc(F)cc2)cc1 ?
Shiga inhibitor: inactive; AMA1-RON2 inh: inactive; Pf growth 48h: inactive; Cycloheximide cs: inactive; SARS PLpro yeast: inactive; Pf growth 96h: 4.15µM

What do the screens show for `O=C(O)c1cccc(-n2nc(-c3ccc(Cl)c([N+](=O)[O-])c3)c3ccccc3c2=O)c1`?
Shiga inhibitor: inactive; AMA1-RON2 inh: inactive; Pf growth 48h: inconclusive; Cycloheximide cs: inactive; SARS PLpro yeast: inconclusive; Pf growth 96h: inconclusive

Assay outcomes from PubChem.
